For nine molecules, growth results are on record in PubChem BioAssay (NCI).

The panel holds about 83,000 compounds, 20% with a hit somewhere; the sample as a whole holds those more often.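 Each cell line was grown in a 96-well plate and treated with one concentration of compound for 48 hours. Values below 10 were considered active.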 Values without a mark were called inactive. Active and inactive are the calls of the source.

Common to all, as to test: NCI-60 one-dose screen, 48 h (100 = growth as untreated, 0 = no growth, -100 = all killed)
Holding throughout (settings): 10 µM unless noted

In assay [1] the test system is SR leukemia.
Assay [2] concerns RPMI-8226 leukemia.
In assay [3] the test system is OVCAR-8 ovarian.
Assay [4] concerns OVCAR-5 ovarian.
Assay [5] relates to OVCAR-4 ovarian.
In assay [6] the test system is SK-OV-3 ovarian.
In assay [7] the test system is OVCAR-3 ovarian.
Assay [8] concerns HS 578T breast.
In assay [9] the test system is NCI/ADR-RES ovarian.
Assay [10] relates to T-47D breast.
Assay [11] concerns MDA-MB-435 melanoma.
For assay [12], the system named is SW-620 colon.
For assay [13], the system named is MCF7 breast.
Assay [14] has as its system HCT-116 colon.
In assay [15] the test system is HCC-2998 colon.
Assay [16] concerns KM12 colon.
Assay [17] concerns BT-549 breast.
For assay [18], the system named is IGROV1 ovarian.

As to `O=[N+]([O-])c1cccc(-c2nc3sccn3c2-c2ccnc(NCCNS(=O)(=O)c3ccc(C(F)(F)F)cc3)n2)c1`, the growth was 39.2% in assay [1]; 4.8% (active) in [2]; 26.1% in assay [3]; 87.4% in assay [4]; 31.2% in [5]; 74% in assay [6]. The growth in assay [7] was 40.5%; in assay [8] it was 66.4%; in [9], 26.9%; in assay [10], -3.01% (active); in assay [11], 20.7%; in [12] it was 69.8%. The growth in assay [13] is 21.9%; in assay [14], 35.6%; in assay [15], 65.2%; in assay [16], 22.5%.
Consider `COc1ccc(S(=O)(=O)NCCCNc2nccc(-c3c(-c4cccc(N)c4)nc4sccn34)n2)cc1`, for which the growth in [1] was 86.4%; in [2], 84%; in assay [3], 93.5%; in assay [4], 134%; in assay [5], 97.1%; in assay [6] it was 112%. For the same molecule, the growth is 94.5% in assay [7]; 93.9% in assay [8]; 94.7% in [9]; 63% in [10]; 102% in assay [17]; 70.2% in assay [11]. Besides, the growth was 138% in [12]; 69.3% in assay [13]; 99.2% in assay [14]; 144% in assay [15]; 39.4% in assay [16].
In the case of `O=c1c2cccc3c(NC4CCCCC4)ccc(c32)c2nc3ccccc3n12`, the growth is 1.11% (active) in [1]; 75.6% in assay [2]; 97.9% in [3]; 103% in [4]; 80.1% in assay [5]; 98.3% in assay [6]. In addition, the growth in [7] was 86.8%; in [8], 96%; in assay [9], 95.5%; in [10] it was 32.5%; in assay [17] it was 94.1%; in assay [11], 103%. Also, the growth in assay [12] is 80.1%; in assay [13], 13.5%; in [14], 85.3%; in assay [15] it was 51.7%; in assay [16], 81.1%.
For the molecule `Cc1cc(Nc2nc(N3CCN(C)CC3)nc3ccccc23)n[nH]1`, the growth in assay [1] was 20.7%; in [2] it was 87.2%; in [3] it was 99.6%; in assay [4] it was 86.7%; in assay [5] it was 54.5%; in assay [6], 25.5%. Also, the growth in assay [7] was 75.8%; in assay [8] it was 50.8%; in assay [9] it was 122%; in [10] it was 71.2%; in [17], 76.2%; in assay [11], 52.2%. Moreover, the growth is 69.2% in assay [12]; 46.2% in [13]; 50.3% in assay [14]; 87.6% in assay [15]; 19% in assay [16].
Consider `C=CC[N+]1(CCO)CCN=C1CCCCCCCCCCCCC` (stereo not given), for which the growth in assay [1] is -39.7% (active); in assay [2], -39.5% (active); in assay [3], -74.3% (active); in [4], -94.9% (active); in assay [5], -25.9% (active); in assay [18], -82% (active). Moreover, the growth in [7] is -84.4% (active); in assay [8], -36.5% (active); in assay [9], -62% (active); in assay [10], -39.2% (active); in assay [17], -10.2% (active); in assay [11] it was -78.1% (active). In addition, the growth in [12] is -72.3% (active); in assay [13], -72.3% (active); in [14] it was -95.1% (active); in assay [15] it was -91.1% (active); in assay [16], -83.2% (active).
Regarding `CCCCN(CC)CCCCCCCCCCN1CCCc2cc(OC)ccc21`, the growth in assay [1] is -31.7% (active); in assay [2] it was -18.4% (active); in [3], 87.5%; in assay [4], 78.8%; in assay [5], 101%; in [6], 88.9%. The growth in assay [7] is 13.6%; in assay [9] it was 25.9%; in assay [10] it was 93.6%; in [17], 89.3%; in [11] it was 14.5%; in assay [12], 22.7%. For the same molecule, the growth in [13] was 99%; in assay [14] it was 69.7%; in assay [15], -26% (active); in [16], -1.91% (active).
For the molecule `CCOC(=O)C(Cc1cc(I)c(O)c(I)c1)NC(=O)c1ccccc1` (stereo not given), the growth is 88.9% in [1]; 89.5% in [2]; 97.7% in assay [3]; 96.1% in assay [4]; 108% in assay [5]; 99% in [18]. In addition, the growth is 108% in assay [7]; 87% in [8]; 106% in [9]; 86.6% in [10]; 101% in [17]; 100% in [11]. The growth is 94.4% in assay [12]; 92.5% in [13]; 96.2% in assay [14]; 119% in [15]; 102% in [16].
Regarding `CCN(CC)CCC(=O)Nc1ccc(Cn2nnc3c2C(=O)c2nnn(Cc4ccc(NC(=O)CCN(CC)CC)cc4)c2C3=O)cc1`, the growth in [1] was -18.9% (active); in [2] it was -16.6% (active); in assay [3], -35.6% (active); in [4], -19.1% (active); in assay [5], -72.7% (active); in assay [18] it was -55.6% (active). The growth in assay [7] is -16.2% (active); in assay [8], 14.2%; in assay [9], 99.3%; in assay [10], -58% (active); in [17] it was -94.2% (active); in [11] it was -80.1% (active). In addition, the growth is -9.46% (active) in assay [12]; -60.2% (active) in assay [13]; -87.9% (active) in assay [14]; -47.2% (active) in [15]; -6.54% (active) in [16].
For `O=C(O)C(O)C(O)C(=O)O.[NH-]C1CCCCC1[NH-].[Pt+2]` (stereo not given), the growth is 117% in assay [1]; 110% in assay [2]; 108% in assay [4]; 106% in assay [5]; 105% in assay [6]; 107% in [7]. The growth in assay [8] is 109%; in [9] it was 107%; in assay [10], 105%; in assay [17] it was 108%; in assay [11], 104%; in assay [12], 95%. Also, the growth in assay [13] is 91.9%; in assay [14], 95.1%; in assay [15], 104%; in [16], 96.4%.
